Test results taken from PubChem BioAssay (NCI).
The panel holds about 83,000 compounds, 20% with a hit somewhere; the sample as a whole holds those more often.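 Note: values are percent growth. 100 is the growth of untreated cells, values between 100 and 0 indicate rising inhibition; between -100 and 0 indicates cell death.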 A number with no mark means an inactive call. Activity calls are given as the source filed them. Rule for the calls: active = growth percent below 10; inactive = the rest.

system: HL-60(TB) leukemia; assay: NCI-60 one-dose screen, 48 h (100 = growth as untreated, 0 = no growth, -100 = all killed); conditions: 10 µM unless noted

Compound	growth
CCCc1cn(CC(=O)Nc2nc3ccccc3s2)nn1	101%
Cc1ncc(C(=O)Nc2ccc(CN3CCN(C)CC3)c(C(F)(F)F)c2)cc1C#Cc1c(N)ncc2ccc(F)cc12	9.43% (active)
N#CC1c2ccccc2-c2ccccc2N1C(=O)c1ccccc1 (stereo not given)	21.6%
Cc1cc(C)c(O)c(CNCCCCCCNCc2cc(C)cc(C)c2O)c1	-43% (active)
S=c1[nH]nc2ccccn12	59.3%
COc1cc(-c2cc(-c3ccc(C)cc3)nc3nc(N)[nH]c(=O)c23)ccc1Oc1ccnc2cc(Cl)ccc12	56.2%
OC(CCN1CCCC1)(c1ccccc1)C1CCCCC1 (stereo not given)	119%
Cc1cc(C)cc(Nc2nccc(-c3c(-c4ccc(F)cc4)ncn3C3CCNCC3)n2)c1	-58.9% (active)
CN1CCN(c2ccc(-c3cc4c(Nc5ccc(F)c(Cl)c5)ncnn4c3)cn2)CC1	72.8%
O=C(Nc1ncccc1OCc1ccccc1)NC1CCCCCC1	57.7%
O=C(Nc1ccc(OCc2nnc(-c3ccccc3)o2)c(F)c1)Nc1ccc(Cl)c(C(F)(F)F)c1	-19.7% (active)
O=C(Cc1ccc(Nc2ccnc(C(F)(F)F)c2)cc1)N/N=C/c1ccccc1O	69.1%
Clc1ccc(/C=C/c2cc(N3CCOCC3)c3cc(Cl)c(Cl)cc3n2)cc1	-16.3% (active)
CS(=O)(=O)N1CCN(Cc2cc3nc(-c4cccc5[nH]ncc45)nc(N4CCOCC4)c3s2)CC1	23.6%
Cc1ccc2nc(NC(=O)CSc3nc(-c4ccccc4)c(C#N)c4nnnn34)sc2c1	99.5%
